Source: PubChem
Rows were chosen to be rich in hits. Some 11% of all compounds tested hit in one or more screens of this group.
Pf growth 48h: inhibits P. falciparum growth in the first generation, 48 h; P. falciparum luciferase growth in erythrocytes, 48 h; Potency, µM (doses to about 28.7 µM), for inactives: at the highest dose activity change, negative = inhibition, usual class: inhibitors; hit rate 5.9% among 310,000; also: % is scaled to controls: 0 for no effect and ±100 for the full control effect
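Luciferase-expressing P. falciparum in infected erythrocytes (2% hematocrit, 0.1% parasitemia final) in RPMI 1640/0.5% Albumax were exposed to compound for 48 hours at 37 C, 5% CO2; growth read as luminescence.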
VACV mCherry inh: vaccinia inhibition (mCherry reporter); Vaccinia virus mCherry reporter infection, fluorescence; Potency, µM (titrated, usually from 36.5 µM), inactives show at the highest dose activity change, negative = inhibition, most hits filed as inhibitors; hit rate 0.63% among 310,000; calls by dose curve; tested in A549 cells; also: % is scaled to controls: 0 for no effect and ±100 for the full control effect; nearly all actives have a fitted effect of over 35% in size
VACV Venus inh: inhibitors of vaccinia virus (Venus reporter) | hit rate 0.46% among 330,000 | Vaccinia virus Venus reporter expression, fluorescence | Potency, µM (series often up to 36.5 µM), for inactives: at the top dose activity change, negative = inhibition, most hits filed as inhibitors; calls by dose curve; tested in A549 cells; also: % is scaled to controls: 0 for no effect and ±100 for the full control effect; nearly all actives have a fitted effect of over 30% in size
Pf growth 96h: inhibits malaria parasite growth, 96 h. P. falciparum luciferase reporter growth, 96 h. Potency, µM (series often up to 28.7 µM), without a hit: at the highest dose activity change, negative = inhibition, actives largely listed as inhibitors. hit rate 6.9% among 320,000. AID 504834; also: % is scaled to controls: 0 for no effect and ±100 for the full control effect
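Cell-based qHTS: luciferase-tagged P. falciparum in erythrocytes (2% hematocrit, 0.05% parasitemia final) incubated with compounds for 96 hours, 37 C, 5% CO2; luciferase detection reagent then added and luminescence measured.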
NS1 inh: blocks influenza NS1 protein function; Potency, µM (titrated, usually from 46.1 µM), inactives show at the top dose activity, positive = more growth; hit rate 0.4% among 270,000; calls by dose curve; also: actives are rising curves; nearly all actives have a fitted effect of over 50% in size
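OD600 was taken as the measure of yeast growth restored by compound in an NS1-expressing S. cerevisiae strain. Cells had been washed out of glucose medium and diluted 1:100 into galactose -URA medium, pH 6.0.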
HCV inh: blocks hepatitis C virus. Huh7.5.1 HCVcc-Cre infection, luciferase reporter, 44 h. hit rate 3.4% among 340,000. AID 651820. Potency, µM (highest dose often 41.8 µM), for inactives: top-dose activity change, negative = inhibition, most hits filed as inhibitors; also: % is scaled to controls: 0 for no effect and ±100 for the full control effect
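Luciferase read-out (15 sec integration) after a 15 min room-temperature substrate step quantifies HCVcc-Cre infection. Cells, 1,000 per well, had compound added 4 h post-plating, then virus at ~0.5 moi, and were cultured 44 h.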
* = called active by the depositor; [ ] = dose if it differs, or a comment. Unless noted, calls follow the shape of the dose curve; as a rule, active = well fitted inhibition curve with a large enough effect; inconclusive = small, poorly fitted or top-dose-only effect, or another doubt; inactive = no such curve, though single readings can be large or run the other way. Potency is read from the fitted curve at half-maximal effect.

Screening CCc1ccccc1N1CC(c2nc3ccccc3n2CC(C)C)CC1=O (configuration not stated) returned VACV mCherry inh -14% and VACV Venus inh -8%.
O=C1/C(=C/c2ccc([N+](=O)[O-])cc2)Oc2cc(O)ccc21 was read as Pf growth 48h 55%, VACV mCherry inh -19%, VACV Venus inh -9%, Pf growth 96h 41%, NS1 inh -43% and HCV inh -26%.
`CN(Cc1ccccc1)Cc1nc2c(c(=O)n(C)c(=O)n2C)n1CCc1ccccc1` gave VACV mCherry inh -11%, VACV Venus inh -12%, NS1 inh -47% and HCV inh 35µM*.
CCSc1nc2nc(C)cc(C)n2n1 was read as Pf growth 48h 26%, VACV mCherry inh -19%, VACV Venus inh -6%, Pf growth 96h 12µM*, NS1 inh 1% and HCV inh -4%.
Screening CCOC(=O)c1cccc(NC(=O)CC2C(=O)N(c3ccc(OC)cc3)C(=O)N2C2CCCC2)c1 (configuration not stated) returned VACV mCherry inh -16% and VACV Venus inh -17%.
For C#CCOCCOCCOCCNc1nc(N2CCN(C(=O)[C@H]([C@@H](C)CC)n3cc(CCCN=C(N)N)nn3)CC2)nc(N2CCN(C(=O)[C@H]([C@@H](C)CC)n3cc(CCCN=C(N)N)nn3)CC2)n1 the results were Pf growth 48h inconclusive, Pf growth 96h 0.93µM*, NS1 inh -12% and HCV inh 10%[8.37 µM].
For CC(C)(C)NC(=O)NC(=O)CN1CCN(S(=O)(=O)c2ccc3c(c2)CCCC3)CC1 the results were Pf growth 48h 9.3µM*, VACV mCherry inh inconclusive, VACV Venus inh -20%, Pf growth 96h 7.4µM* and HCV inh -27%.
For O=C(COc1ccc(F)cc1)NCC1CCCO1 (configuration not stated) the results were Pf growth 48h 29%, Pf growth 96h 1.7µM*, NS1 inh 2% and HCV inh 17%.
c1ccc2c(c1)[nH]c1c(N3CCSCC3)ncnc12 was read as Pf growth 48h 0%, Pf growth 96h 8%, NS1 inh 8% and HCV inh 13µM*.
`O=C(Nc1ccc(N2CCN(C(=O)c3ccco3)CC2)c(Cl)c1)c1cc2ccccc2o1` gave Pf growth 48h 2.9µM*, VACV mCherry inh 11µM*, VACV Venus inh 16µM*, Pf growth 96h -2%, NS1 inh -65% and HCV inh 3.5µM*.
`Clc1ccc(-c2cc3ncc4c(n3n2)-c2ccccc2OC4)cc1` gave VACV mCherry inh -11% and VACV Venus inh -6%.
COc1ccc(NS(=O)(=O)c2cccc(NC(=O)NCCCl)c2)cc1 was read as Pf growth 48h -18%, VACV mCherry inh 0%, VACV Venus inh 4%, Pf growth 96h inconclusive and HCV inh 7.9µM*.
`Cc1ccc(NC(=O)CNc2ccc(OC(C)C)cc2)c(C)c1` gave Pf growth 48h inconclusive, Pf growth 96h 13µM*, NS1 inh -36% and HCV inh inconclusive.
For O=C1Nc2cc(C(=O)NCCN3CCCCCC3)ccc2S/C1=C\c1ccccc1 the results were Pf growth 48h inconclusive, Pf growth 96h inconclusive, NS1 inh 10% and HCV inh 14µM*.
COc1ccccc1-n1cnc2cc(C(=O)N3CCOCC3)ccc21 was read as Pf growth 48h 10%, Pf growth 96h 9.3µM*, NS1 inh 17% and HCV inh 15%.
For CC(=O)N1CCN(S(=O)(=O)c2cccc(C(=O)OCc3ccc(C(C)(C)C)cc3)c2)CC1 the results were Pf growth 48h 12µM*, VACV mCherry inh -25%, VACV Venus inh -23%, Pf growth 96h 9.3µM* and HCV inh inconclusive.
Cc1cccc(NC(=S)Nc2cccc(C)n2)n1 was read as Pf growth 48h inconclusive, VACV mCherry inh inconclusive, VACV Venus inh -22%, Pf growth 96h 13µM*, NS1 inh -3% and HCV inh inconclusive.
For O=C(Cc1ccc(-n2c(=O)c3ccccc3n(Cc3cccc([N+](=O)[O-])c3)c2=O)cc1)NCC1CCCO1 (configuration not stated) the results were Pf growth 48h inconclusive, Pf growth 96h inconclusive, NS1 inh 12% and HCV inh 28%.
For Cc1oc2ccc(O)c(CN3CCOCC3)c2c1C(=O)Nc1ccccc1 the results were VACV mCherry inh -10% and VACV Venus inh 4%.
`COc1ccccc1C(O)(C(=O)NNc1cccc(C)c1)c1ccccc1OC` gave Pf growth 48h 21%, VACV mCherry inh -19%, VACV Venus inh 8%, Pf growth 96h 2.6µM*, NS1 inh -4% and HCV inh 4%.
Screening CC(C)N1CCN(Cc2ccc(OC3CCCC3)cc2)CC1CCO (configuration not stated) returned Pf growth 48h -13%, Pf growth 96h 12µM*, NS1 inh 12% and HCV inh inconclusive.
`O=C(O)C(Cc1ccccc1)N1C(=O)c2cccc3cccc(c23)C1=O` (configuration not stated) gave Pf growth 48h 8%, VACV mCherry inh -7%, VACV Venus inh -13%, Pf growth 96h inconclusive, NS1 inh 4% and HCV inh 16%.
Screening COc1cc(CNCc2ccccn2)ccc1OCC(=O)NC1CCCCC1 returned Pf growth 48h -21%, VACV mCherry inh -22%, VACV Venus inh -13%, Pf growth 96h inconclusive, NS1 inh -1% and HCV inh 10%.
`O=C(Cn1c(=O)c2cccn2c2ccccc21)NCCc1ccc(Cl)cc1` gave Pf growth 48h 27%, VACV mCherry inh inactive, VACV Venus inh -18%, Pf growth 96h 10µM*, NS1 inh 2% and HCV inh -3%.
Screening COc1cccc(C(=O)Nc2ccccc2NC(=O)c2cccc(OC)c2)c1 returned Pf growth 48h 29%, VACV mCherry inh inactive, VACV Venus inh -18%, Pf growth 96h 15µM*, NS1 inh -19% and HCV inh -3%.
For COc1ccc(C(=O)OCc2ccccc2F)cc1S(=O)(=O)N1CCCC1 the results were Pf growth 48h 9.3µM*, VACV mCherry inh -7%, VACV Venus inh -17%, Pf growth 96h 13µM* and HCV inh inconclusive.
CC(=O)Nc1c(C)nn(-c2ccccc2)c1N1CCC(C(=O)NCc2ccccc2Cl)CC1 was read as VACV mCherry inh -10%[7.34 µM] and VACV Venus inh -9%[7.34 µM].
Screening O=C(NC1CCCCCC1)c1cccc(N2CCCC2=O)c1 returned Pf growth 48h 181%, VACV mCherry inh -24%, VACV Venus inh -22%, Pf growth 96h 44%, NS1 inh 3% and HCV inh 25µM*.
`COc1ccccc1N(C)C(=O)Cn1c(=O)oc2cc(S(=O)(=O)N3CCCC3)ccc21` gave VACV mCherry inh -24% and VACV Venus inh -13%.
